Here are results for eight compounds from PubChem BioAssay (NCI).

Molecules are shown by their SMILES. This is part of a sample that, as a whole, favours compounds with a hit. Of some 83,000 tested, about 20% had one in any assay.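 Growth was measured after 48 h exposure to one concentration of compound in 96-well plates. Values under 10 count as active.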 A number with no mark means an inactive call. Active and inactive are the calls of the source.

Test systems include NCI-H23 lung; NCI-H226 lung; NCI-H322M lung; HOP-62 NSCLC; NCI-H460 lung; HOP-92 NSCLC; NCI-H522 lung; A549/ATCC NSCLC; 786-0 renal; COLO 205 colon; DU-145 prostate; K-562 leukemia; MALME-3M melanoma; MDA-MB-231 breast; RXF 393 renal; SF-268 CNS; SF-295 CNS; SF-539 CNS; UACC-257 melanoma; M14 melanoma.
What all share (experiment): NCI-60 one-dose screen, 48 h (100 = growth as untreated, 0 = no growth, -100 = all killed)
Common to all, as to conditions: 10 µM unless noted

Turning to `NC(=N\N=C\c1ccccc1O)/C(N)=N/N=C/c1ccccc1O`, the growth with NCI-H23 lung is 90.9%; in the assay on NCI-H226 lung it was 96%; in the assay on NCI-H322M lung, 80.5%; in the assay on HOP-62 NSCLC, 84.5%; with NCI-H460 lung, 70.1%; in the assay with HOP-92 NSCLC, 76.2%. In addition, the growth in the assay with NCI-H522 lung was 63.5%; in the assay with A549/ATCC NSCLC it was 73.6%; in the assay on 786-0 renal it was 85.2%; in the assay on COLO 205 colon, 97.1%; in the assay on DU-145 prostate it was 80.1%; in the assay with K-562 leukemia, 71.1%. For the same compound, the growth in the assay with MALME-3M melanoma was 79%; with MDA-MB-231 breast, 83.6%; in the assay with RXF 393 renal, 106%; in the assay with SF-268 CNS it was 78.8%; in the assay with SF-295 CNS it was 77.7%; with SF-539 CNS, 81.3%. Also, the growth in the assay on UACC-257 melanoma is 84.3%; in the assay on M14 melanoma, 79%.

`CCc1ccc(OCc2ccccc2C(=O)Nc2ccc3nc(C)cc(N)c3c2)cc1`: the growth in the assay on NCI-H23 lung was -73.2% (active); in the assay on NCI-H226 lung it was -45.8% (active); in the assay on NCI-H322M lung it was -92.9% (active); in the assay on HOP-62 NSCLC, -78.6% (active); with NCI-H460 lung, -67.6% (active); with HOP-92 NSCLC, -87.2% (active). Also, the growth in the assay on NCI-H522 lung was -84.5% (active); in the assay on A549/ATCC NSCLC, -73.6% (active); in the assay on 786-0 renal, -88.9% (active); in the assay with COLO 205 colon, -79% (active); with DU-145 prostate, -96.3% (active); in the assay on K-562 leukemia, -68% (active). Also, the growth with MALME-3M melanoma was -86.4% (active); in the assay with MDA-MB-231 breast, -82.4% (active); in the assay with RXF 393 renal, -84.5% (active); in the assay with SF-268 CNS it was -82.5% (active); with SF-295 CNS, -92% (active); in the assay with SF-539 CNS it was -97.5% (active). For the same compound, the growth was -79.7% (active) with UACC-257 melanoma and -93.6% (active) in the assay on M14 melanoma.

For the compound `CC(C)(C)c1ccc(O)c(Cc2cc(C(C)(C)C)ccc2O)c1`, the growth in the assay on NCI-H23 lung was 94.7%; with NCI-H226 lung, 89.9%; in the assay with NCI-H322M lung, 102%; in the assay with HOP-62 NSCLC, 85.9%; in the assay with NCI-H460 lung, 104%; with HOP-92 NSCLC it was -39.4% (active). Moreover, the growth in the assay on NCI-H522 lung was 87%; in the assay with A549/ATCC NSCLC, 92.4%; in the assay on 786-0 renal, 94.2%; in the assay with COLO 205 colon, 110%; with DU-145 prostate, 105%; in the assay on K-562 leukemia, 87.1%. Moreover, the growth with MALME-3M melanoma is 104%; in the assay on MDA-MB-231 breast, 88.1%; with RXF 393 renal, 101%; with SF-268 CNS it was 93.1%; with SF-295 CNS it was 109%; in the assay with SF-539 CNS it was 108%. Further, the values for the growth with UACC-257 melanoma and in the assay on M14 melanoma were 86.6% and 92.3%, respectively.

Turning to `COC(=O)/C=C/c1cc(OC(C)=O)c2c(c1)C(C(=O)OC)C(c1ccc(OC(C)=O)c(OC(C)=O)c1)O2` (stereo not given), the growth was 21.3% in the assay with NCI-H23 lung; 81.7% in the assay with NCI-H226 lung; 55.4% in the assay on NCI-H322M lung; 20% in the assay with HOP-62 NSCLC; 13.8% in the assay on NCI-H460 lung; 33.7% with HOP-92 NSCLC. Moreover, the growth in the assay with NCI-H522 lung was -20.8% (active); in the assay with A549/ATCC NSCLC it was 37.4%; in the assay with 786-0 renal, 19.8%; in the assay on COLO 205 colon, 38.9%; in the assay on DU-145 prostate it was 11.2%; in the assay on K-562 leukemia, 6.86% (active). Besides, the growth with MALME-3M melanoma was 66.3%; in the assay on MDA-MB-231 breast, 16.4%; with RXF 393 renal it was 28.7%; in the assay with SF-268 CNS, 39.6%; in the assay with SF-295 CNS, 3.13% (active); in the assay with SF-539 CNS, -6.94% (active). In addition, the values for the growth in the assay on UACC-257 melanoma and with M14 melanoma were 45.4% and -6.22% (active), respectively.

For `COC(=O)c1ccc2c(c1)NC(=O)[C@@H]1CCCN21`, the growth with NCI-H23 lung is 88.6%; in the assay on NCI-H226 lung, 98.5%; with NCI-H322M lung it was 99.3%; with HOP-62 NSCLC, 85.7%; in the assay on NCI-H460 lung, 106%; in the assay with HOP-92 NSCLC, 87.5%. Further, the growth with NCI-H522 lung was 70%; in the assay on A549/ATCC NSCLC, 98.2%; in the assay on 786-0 renal, 97.8%; in the assay on COLO 205 colon, 108%; in the assay on DU-145 prostate it was 106%; with K-562 leukemia, 96.7%. Moreover, the growth with MALME-3M melanoma is 105%; in the assay on MDA-MB-231 breast, 97.3%; with RXF 393 renal it was 106%; with SF-268 CNS, 94.7%; with SF-295 CNS, 100%; with SF-539 CNS, 93.8%. Moreover, the growth was 98.3% in the assay on UACC-257 melanoma and 102% with M14 melanoma.

On to `COc1ccc2[nH]c(=O)c(/C=C/C(=O)/C=C/c3ccc(O)c(OC)c3)cc2c1`, for which the growth with NCI-H23 lung is 5.43% (active); with NCI-H226 lung, 36.8%; in the assay on NCI-H322M lung, 78.8%; with HOP-62 NSCLC it was 85%; in the assay with NCI-H460 lung it was 20.1%; in the assay with HOP-92 NSCLC, 98.3%. Besides, the growth is 29% with NCI-H522 lung; 22.6% with A549/ATCC NSCLC; -42.7% (active) with 786-0 renal; 29.6% in the assay on COLO 205 colon; 8.26% (active) in the assay on DU-145 prostate; 4.67% (active) with K-562 leukemia. The growth with MALME-3M melanoma is 52.8%; in the assay with MDA-MB-231 breast, 18.3%; in the assay with RXF 393 renal it was -76.7% (active); in the assay on SF-268 CNS, 9.98% (active); in the assay with SF-295 CNS, 17.5%; in the assay with SF-539 CNS, 8.47% (active). In addition, the growth in the assay on UACC-257 melanoma is 40.3%; with M14 melanoma, -32.4% (active).

For the compound `Cc1ccc(C(=O)/C(=C/c2ccc([N+](=O)[O-])cc2)S(=O)Cc2ccccc2)cc1` (stereo not given), the growth in the assay with NCI-H23 lung was 13.6%; with NCI-H226 lung it was 47.1%; in the assay with NCI-H322M lung, 81.6%; with HOP-62 NSCLC, 47.9%; with NCI-H460 lung, 22.1%; with HOP-92 NSCLC it was 36.9%. Also, the growth was -32% (active) in the assay with NCI-H522 lung; 65.1% in the assay with A549/ATCC NSCLC; -49.5% (active) with 786-0 renal; -26.4% (active) in the assay on COLO 205 colon; 4.09% (active) in the assay on DU-145 prostate; 4.71% (active) in the assay on K-562 leukemia. Further, the growth in the assay with MALME-3M melanoma was -13.8% (active); in the assay with MDA-MB-231 breast, -2.07% (active); with RXF 393 renal, -81.6% (active); in the assay with SF-268 CNS, 35.8%; with SF-295 CNS, 82.3%; in the assay on SF-539 CNS, -43.5% (active). Further, the values for the growth in the assay with UACC-257 melanoma and in the assay on M14 melanoma were 65.9% and -26.1% (active), respectively.

As to `COC(=O)c1oc2c(C(=O)/C=C/c3ccc(OC)cc3)c(OCCCN3CCCCC3)ccc2c1C`, the growth in the assay on NCI-H23 lung is 22.1%; in the assay with NCI-H226 lung it was 89.4%; in the assay on NCI-H322M lung it was 17.8%; with HOP-62 NSCLC it was 1.98% (active); in the assay with NCI-H460 lung, 4.2% (active); with HOP-92 NSCLC, -38.8% (active). The growth in the assay with NCI-H522 lung is 1.11% (active); in the assay with A549/ATCC NSCLC it was -3.52% (active); in the assay on 786-0 renal it was 1.16% (active); in the assay on COLO 205 colon, 29.2%; in the assay with DU-145 prostate, 15.4%; with K-562 leukemia, -16.2% (active). In addition, the growth in the assay with MALME-3M melanoma was -64.4% (active); in the assay on MDA-MB-231 breast, 32.4%; in the assay on RXF 393 renal it was -75.2% (active); in the assay on SF-268 CNS, -2.59% (active); in the assay on SF-295 CNS it was 11.6%; in the assay with SF-539 CNS it was -55.8% (active). The results for the growth with UACC-257 melanoma and in the assay with M14 melanoma were 40.1% and -40.3% (active), respectively.
